Experimental data reported in PubChem BioAssay (NCATS).
Values without a mark were called inactive. How the calls were made is not given here.

System: HIV-1 nucleocapsid protein NCp7 (binding to TG oligonucleotide)
Experiment: HIV Nucleocapsid (AID 346);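 further: potency is for inhibitors that block NC binding and lower polarization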
Settings: HIV-1 NC / fluorescein-TGTGTGTG probe, fluorescence polarization
Procedure, shortened: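 HIV-1 NC (100 nM) binding to fluorescein-labelled ssDNA TG4xF (10 nM) in Hepes pH 7.5, 250mM NaCl, 1uM ZnCl2, TCEP and 2-mercaptoethanol; compounds pin-transferred, 1 hr room temperature, fluorescence polarization read on CCD imager.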
Potency means the concentration at half of the fitted maximal effect.

Row | Compound | Potency [µM]
1 | COc1ccc(-n2c(=O)c(-c3ccccc3)nc3cnc(N4CCNCC4)nc32)cc1 | > 20
2 | COc1ccc(NC(=O)N2CC3(CCN(S(C)(=O)=O)CC3)C2)cc1 | > 20
3 | O=C(c1cnccn1)N1CCC2(CCCN(Cc3nccs3)C2)CC1 | > 20
4 | O=C(c1csnn1)N1CCC2(CCCN(C(c3ccccc3)c3ccccc3)C2)CC1 | > 20
5 | Cc1noc(C)c1-c1nc(Nc2ccccc2)c2ccccc2n1 | > 20
6 | Cc1ccccc1-c1nccc(NCc2cccnc2)n1 | > 20
7 | CN(C)c1ncc2nc(CCc3ccccc3)c(=O)n(C3CC3)c2n1 | > 20
8 | COc1ccc(CNc2ncnc3ccc(-c4c(C)noc4C)cc23)c(OC)c1 | > 20
9 | Cc1noc(C)c1-c1ccc2ncnc(N3CCC(C(=O)O)CC3)c2c1 | > 20
10 | COc1ccc(CNc2ncncc2-c2cccc(C#N)c2)c(OC)c1 | > 20
11 | COc1ccccc1CNc1nc(-c2ccccc2CN(C)C)nc2ccccc12 | > 20
12 | O=c1c(CCc2ccccc2)nc2cncnc2n1C1CC1 | > 20
13 | CCNc1ncc2nc(-c3ccccc3)c(=O)n(C)c2n1 | > 20
14 | CS(=O)(=O)Nc1cccc(-c2nc(NC3CC3)c3ccccc3n2)c1 | > 20
15 | O=c1c(-c2ccc(F)cc2)nc2cnc(Oc3ccccc3)nc2n1C1CC1 | > 20
16 | CN(C)Cc1ccccc1-c1nccc(N(C)C)n1 | > 20
17 | Cc1cnc(CNc2ncncc2-c2c(C)noc2C)cn1 | > 20
18 | N#Cc1cccc(-c2cc(-n3ccnc3)ncn2)c1 | > 20
19 | Cc1cccc(CNc2ccnc(-c3ccccc3C(F)(F)F)n2)c1 | > 20
20 | FC(F)(F)c1ccccc1-c1ccc2ncnc(NCc3cccnc3)c2c1 | > 20

Row | Compound | Potency [µM]
21 | Cc1noc(C)c1-c1nc(NCc2cccnc2)c2ccccc2n1 | > 20
22 | c1nc(NCCN2CCOCC2)c2cc(-c3ccoc3)ccc2n1 | > 20
23 | O=c1c(-c2ccc(F)cc2)nc2cncnc2n1Cc1ccccc1 | > 20
24 | COc1cccc(-c2ccc3ncnc(N4CCOCC4)c3c2)c1 | > 20
25 | COc1ccc(-n2c(=O)c(-c3ccc(Cl)cc3)nc3cnc(N4CCNCC4)nc32)cc1 | > 20
26 | CN(C)c1ccc(-c2nc(N(C)Cc3ccco3)c3ccccc3n2)cc1 | > 20
27 | COc1ccccc1CNc1ncncc1-c1cccnc1 | > 20
28 | CC(=O)N1CCC2(CC1)CCN(C(=O)Nc1cccc(F)c1)CC2 | > 20
29 | COCCn1c(=O)c(-c2cccc(C#N)c2)nc2cnc(Oc3ccccc3)nc21 | > 20
30 | COc1ccccc1CN1CC[C@@]2(CCCN(C(=O)c3cccc(F)c3)C2)C1 | > 20
31 | O=c1c(-c2cc(F)cc(F)c2)nc2cnc(N3CCNCC3)nc2n1CCc1ccccc1 | > 20
32 | COc1cccc(Nc2ncc3nc(-c4ccc(F)cc4)c(=O)n(C)c3n2)c1 | > 4
33 | CS(=O)(=O)N1CCC2(CC1)CN(C(c1ccccc1)c1ccccc1)C2 | > 20
34 | Cc1ccccc1-c1nc(N2CCN(C)CC2)c2ccccc2n1 | > 20
35 | COCC(=O)N1CCC2(CC1)CCN(c1ccncc1)CC2 | > 20
36 | N#Cc1cccc(-c2ccc3ncnc(NCCN4CCOCC4)c3c2)c1 | > 20
37 | COCCn1c(=O)c(C)nc2cnc(OCc3ccccc3)nc21 | > 20
38 | Cc1nc2cncnc2n(-c2ccccc2)c1=O | > 20
39 | COc1ccc(C(=O)N2CCC3(CC2)CN(c2ccc(-c4ccccc4)cc2)C3)cc1 | > 20
40 | CC(C)CN1CC[C@@]2(CCCN(C(=O)c3cc(C(F)(F)F)cc(C(F)(F)F)c3)C2)C1 | > 20
